Z-score and composite z-score data for 13 compounds are collected here from PubChem BioAssay.

Activity calls are given as the source filed them. Unless noted, no rule for the calls is given here.

Assay [1] can be described thus: resazurin metabolic signal in HepG2 cells – cell-based, resazurin fluorescence, 24 h, PK04 Diversity Set, profiling panel (AID 1172). Also: test concentration not given here. As to conditions: HepG2 viability, higher = more signal. (Alamar Blue is a resazurin reagent that responds to reducing activity.)
Assay [2] in a line: budding yeast growth changes without added modifier – OD600, strain BY4716, 24 h, basal condition, primary screen (AID 1173). As to conditions: S. cerevisiae BY4716 growth, OD600, 24 h; higher = more signal, called active from +8 up or from −8 down.
The nature of assay [3]: viability profiling in MM1S myeloma cells – cell-based, resazurin fluorescence, basal, 24 h, PK04 Diversity Set, profiling panel (AID 1174).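 Also: MM1S multiple myeloma cell line; test concentration not given here.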 As to conditions: higher = more signal, called active from +8 up or from −8 down.
Assay [4] has as its target Dihydroorotate dehydrogenase (quinone), mitochondrial (Plasmodium falciparum (isolate 3D7)) (UniProt Q08210). Description: inhibition of P. falciparum DHODH – biochemical, C-terminal His tag, absorbance 600 nm, primary screen (AID 1175).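 Also: recombinant parasite enzyme with a five histidine tag at its C terminus; test concentration not given here.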 The conditions noted are these: PfDHODH enzyme, DCIP absorbance 600 nm; higher = more signal, called active from +8 up or from −8 down.

A short description of assay [5]: inhibition of PAO1 biofilm formation – strain PAO1, LB-PBS medium, absorbance 600 nm, primary screen (AID 1176). Also: test concentration not given here. As to conditions: P. aeruginosa PAO1 growth/biofilm, A600, 12 h; higher = more signal.
Assay [6] can be described thus: growth modulation of vineyard yeast isolate – strain RM11-1a, OD600, basal, 24 h, primary screen (AID 1177).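 Also: cultures grown under basal conditions with no added stressor; test concentration not given here.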 The conditions noted are these: S. cerevisiae RM11-1a growth, OD600, 24 h; higher = more signal, called active from +8 up or from −8 down.
Assay [7] can be described thus: growth of efflux-deficient E. coli DRC39 – strain DRC39, OD650, 24 h, E. coli filamentation inducers, primary screen (AID 1178).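 Also: growth measured as culture turbidity by optical density at 650 nm; test concentration not given here.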 As to conditions: E. coli DRC39 acrAB, higher = more signal, called active from +8 up or from −8 down.
A short description of assay [8]: growth of efflux-deficient E. coli DRC39 – strain DRC39, OD650, 48 h, E. coli filamentation inducers, primary screen (AID 1179).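 Also: screen aims at cell division blockers that make cells filament.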 The conditions noted are these: E. coli DRC39 delta-acrAB growth, higher = more signal, called active from +8 up or from −8 down.
Assay [9] in a line: viability profiling in RPMI8226 myeloma cells – cell-based, resazurin fluorescence, basal, 24 h, PK04 Diversity Set, profiling panel (AID 1180).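 Also: RPMI8826 multiple myeloma cell line at 5000 cells per well; test concentration not given here.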 As to conditions: higher = more signal.
In assay [10] the target is E3 ubiquitin-protein ligase XIAP (Homo sapiens) (UniProt P98170). Kind of assay: small molecules binding XIAP protein – biophysical, small-molecule microarray, fluorescence 635 nm, primary screen (AID 1181).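 Also: score merges 667 nm emission and signal to noise over triplicate slides.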 The conditions noted are these: higher = more signal.
Chain of E3 ubiquitin-protein ligase XIAP (Homo sapiens) (P98170 whole entry, looked up): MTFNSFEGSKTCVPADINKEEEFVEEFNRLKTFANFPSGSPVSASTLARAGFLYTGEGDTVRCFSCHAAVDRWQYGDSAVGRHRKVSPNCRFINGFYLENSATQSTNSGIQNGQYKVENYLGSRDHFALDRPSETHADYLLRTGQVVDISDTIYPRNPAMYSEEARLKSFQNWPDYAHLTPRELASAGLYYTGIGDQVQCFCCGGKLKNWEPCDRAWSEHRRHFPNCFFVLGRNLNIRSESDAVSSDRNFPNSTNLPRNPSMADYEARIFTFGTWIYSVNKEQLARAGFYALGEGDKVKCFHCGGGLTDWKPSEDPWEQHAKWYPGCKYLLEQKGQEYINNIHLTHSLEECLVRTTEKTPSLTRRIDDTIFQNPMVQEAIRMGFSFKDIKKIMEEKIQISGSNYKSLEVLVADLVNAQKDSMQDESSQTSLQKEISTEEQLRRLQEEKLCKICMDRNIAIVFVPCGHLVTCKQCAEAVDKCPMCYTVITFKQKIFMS

Chain of Dihydroorotate dehydrogenase (quinone), mitochondrial (Plasmodium falciparum (isolate 3D7)) (Q08210 whole entry, looked up): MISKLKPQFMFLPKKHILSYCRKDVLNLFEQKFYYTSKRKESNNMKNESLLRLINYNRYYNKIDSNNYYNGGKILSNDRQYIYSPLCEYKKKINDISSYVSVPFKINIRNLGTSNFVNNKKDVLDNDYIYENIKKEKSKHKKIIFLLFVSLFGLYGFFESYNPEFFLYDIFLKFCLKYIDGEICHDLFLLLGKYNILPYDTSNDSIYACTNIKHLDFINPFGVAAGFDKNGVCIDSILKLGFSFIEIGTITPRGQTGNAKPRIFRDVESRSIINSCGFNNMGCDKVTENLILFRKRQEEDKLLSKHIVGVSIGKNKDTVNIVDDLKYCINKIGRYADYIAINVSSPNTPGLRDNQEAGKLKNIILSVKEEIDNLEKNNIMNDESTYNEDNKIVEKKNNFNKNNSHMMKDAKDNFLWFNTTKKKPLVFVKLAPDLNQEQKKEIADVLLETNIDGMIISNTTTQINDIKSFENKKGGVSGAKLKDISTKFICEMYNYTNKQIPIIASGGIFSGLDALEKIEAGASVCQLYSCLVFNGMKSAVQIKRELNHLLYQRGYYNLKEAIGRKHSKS

Take `COC(=O)CC=C[C@@H](C)[C@@H](C=NO[C@@H](C)c1cn([C@H](CO)Cc2ccccc2)nn1)OC`: the z-score is -0.849 in [1]; -0.966 (inactive) in assay [2]; 0.104 (inactive) in assay [3]; -0.418 (inactive) in assay [5]; -2.71 (inactive) in [6]; 0.24 (inactive) in assay [7]. Also, the z-score in [8] is -0.913 (inactive); in assay [9], -0.514. The results for the composite z-score in [4] and in assay [10] were -0.842 (inactive) and -0.139, respectively.

In the case of `COC(=O)CC=C[C@@H](C)[C@@H]1C=C[C@H](O)[C@@H](CO)O1`, the z-score in assay [1] was -0.118; in [2], 0.626 (inactive); in [3] it was -3.24 (inactive); in assay [5], 0.274 (inactive); in assay [6] it was 0.86 (inactive); in assay [7], 0.439 (inactive). The z-score is 0.483 (inactive) in assay [8] and -1.28 in assay [9]. Moreover, the composite z-score in assay [4] is 0.35 (inactive); in assay [10], 0.0727.

With `COC(=O)CC=C[C@@H](C)[C@@H](C=NO[C@H](C)c1cn([C@@H]2COC[C@H]2O)nn1)NS(=O)(=O)c1ccc(C)cc1`, the z-score was -1.37 in assay [1]; -0.335 (inactive) in assay [2]; -1.34 (inactive) in [3]; 0.301 (inactive) in assay [5]; 0.278 (inactive) in assay [6]; 0.524 (inactive) in [7]. The z-score was 1.29 (inactive) in assay [8] and -0.687 in [9]. Besides, the results for the composite z-score in assay [4] and in [10] were -0.753 (inactive) and -0.267, respectively.

For the compound `Cc1ccc(S(=O)(=O)NC(CCc2ccccc2)CC(=O)C(C)(C)C)cc1` (stereo not given), the z-score was 0.277 in assay [1]; -1 (inactive) in assay [2]; -0.146 (inactive) in assay [3]; 0.143 (inactive) in assay [5]; 0.384 (inactive) in assay [6]; 0.628 (inactive) in [7]. The z-score in [8] was 0.274 (inactive); in assay [9] it was 0.159. Besides, the composite z-score in assay [4] was 0.0379 (inactive); in assay [10], -0.195.

As to `C[C@@H]1CC[C@H]2C(=O)O[C@@H](Cc3ccccc3)CN2[C@H]1c1ccc(Br)cc1`, the z-score is 0.603 in [1]; -1.06 (inactive) in [2]; 0.656 (inactive) in [3]; -0.491 (inactive) in assay [5]; 0.37 (inactive) in assay [6]; -0.402 (inactive) in assay [7]. Moreover, the figures for the z-score in assay [8] and in assay [9] were -0.161 (inactive) and 0.0066, respectively. Also, the composite z-score is 0.245 (inactive) in assay [4] and 0.0871 in [10].

In the case of `C=C(C)C(=O)OCC1CN2[C@@H](CC[C@@H](C)[C@@H]2c2ccc(Br)cc2)C(=O)O1` (stereo not given in full), the z-score in assay [1] is 0.679; in assay [2] it was -0.638 (inactive); in assay [3], 0.653 (inactive); in [5] it was -0.564 (inactive); in assay [6], -0.18 (inactive); in assay [7] it was 0.0293 (inactive). The values for the z-score in assay [8] and in assay [9] were -1.59 (inactive) and 0.759, respectively. Moreover, the composite z-score in assay [4] is -0.134 (inactive); in assay [10] it was -0.0899.

Regarding `COc1cccc([C@H]2Oc3ccc(OC)cc3C(=NOC[C@@H](O)[C@H]3O[C@@H]4OC(C)(C)O[C@@H]4[C@H]3O)[C@@H]2O)c1`, the z-score in assay [1] is -0.791; in assay [2] it was -6.98 (inactive); in assay [3], -1.21 (inactive); in [5], 0.56 (inactive); in assay [6] it was -0.0039 (inactive); in assay [7], -0.218 (inactive). Also, the z-score in assay [8] was 0.0308 (inactive); in [9] it was -0.687. Also, the composite z-score was 0.474 (inactive) in [4] and 0.0865 in assay [10].

As for `O=C1CCCC(C2=CCCCC2=O)C1` (stereo not given), the z-score in assay [1] was -0.575; in assay [2] it was 0.0749 (inactive); in assay [3] it was -1.83 (inactive); in [5], 0.663 (inactive); in [6], 0.541 (inactive); in [7] it was 0.998 (inactive). The z-score in [8] is 0.524 (inactive); in assay [9], -1.01. The figures for the composite z-score in assay [4] and in assay [10] were 0.153 (inactive) and 0.197, respectively.

For the compound `C[C@H]1CC[C@H]2C(=O)OC(CO)CN2[C@@H]1c1ccc(Br)cc1` (stereo not given in full), the z-score in assay [1] is 0.228; in [2], -1.23 (inactive); in [3], -0.0363 (inactive); in assay [5] it was 0.967 (inactive); in assay [6], -0.373 (inactive); in assay [7] it was -0.472 (inactive). Moreover, the z-score in assay [8] was -0.304 (inactive); in [9], 0.979. Further, the composite z-score was -0.0747 (inactive) in assay [4] and 0.213 in assay [10].

With `CO[C@H]1COC(=O)CC=C[C@H](C)[C@@H](OC)COC(=O)[C@@H](C)NC(=O)CC=C[C@@H]1C`, the z-score in assay [1] is 0.789; in assay [2] it was -0.774 (inactive); in [3], 1.01 (inactive); in assay [5] it was -0.491 (inactive); in assay [6], -0.937 (inactive); in assay [7] it was 0.0013 (inactive). The z-score was -0.597 (inactive) in assay [8] and 0.808 in [9]. Further, the composite z-score in assay [4] is -0.355 (inactive); in assay [10], -0.244.

In the case of `COc1ccc(COC(=O)NN=C2C[C@@H](O)[C@@H](O)[C@@H]3[C@@H]4C(=O)N(C5CCCCC5)C(=O)[C@@H]4CC[C@H]23)cc1`, the z-score in assay [1] is -0.689; in [2] it was 1.07 (inactive); in assay [3], -1.15 (inactive); in assay [5], 1 (inactive); in assay [6], 0.335 (inactive); in assay [7] it was -0.189 (inactive). Also, the z-score was -0.582 (inactive) in [8] and -0.363 in [9]. Also, the figures for the composite z-score in assay [4] and in [10] were 0.608 (inactive) and -0.267, respectively.

Take `COC(=O)CC=C[C@@H](C)[C@@H](C=NO[C@@H]1O[C@H](COC(C)=O)[C@@H](OC(C)=O)[C@H](OC(C)=O)[C@H]1OC(C)=O)NS(=O)(=O)c1ccc(C)cc1`: the z-score in assay [1] was 0.22; in assay [2], 0.653 (inactive); in assay [3], -1.04 (inactive); in [5], 0.298 (inactive); in [6] it was -0.186 (inactive); in [7], -1.8 (inactive). For the same compound, the z-score in [8] is -0.57 (inactive); in [9] it was -0.437. In addition, the results for the composite z-score in [4] and in [10] were -0.069 (inactive) and -0.177, respectively.

Take `CO[C@H]1COC(=O)[C@H](C)NC(=O)CC=C[C@@H](C)[C@H](OC)COC(=O)[C@@H](OCc2ccccc2)C=C[C@@H]1C`: the z-score in assay [1] is 1.15; in [2] it was -0.479 (inactive); in [3] it was 0.346 (inactive); in [5], -0.838 (inactive); in assay [6] it was -0.462 (inactive); in [7], 0.575 (inactive). In addition, the z-score in assay [8] was 0.2 (inactive); in assay [9] it was 0.323. The figures for the composite z-score in assay [4] and in [10] were 0.234 (inactive) and -0.142, respectively.
